# From PubChem BioAssay (NCI)
# Compounds without any hit were thinned out: in the full panel of roughly 79,000, 15% have a hit. Values without a mark were called inactive. Calls of active or inactive are those of the source. Rule as the data show it: active = growth inhibition above about 70%; inactive = the rest.
# Experiments:
# [1] = NCI Yeast Anticancer Drug Screen. Data for the rad50 strain (AID 155);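 also: 0% = growth of vehicle-only cultures of the same strain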; conditions: S. cerevisiae rad50 strain growth inhibition; at 50.0 µM; stronger effect = higher value
# Method in brief: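 Genetically altered yeast (DNA repair pathway); compound treatment; growth inhibition vs vehicle ctrl.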
# [2] = NCI Yeast Anticancer Drug Screen. Data for the mec2-1 strain (AID 157); conditions: S. cerevisiae mec2-1 strain, at 50.0 µM, stronger effect = higher value
# Method in brief: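 Strain: mec2-1 (DNA repair/cell cycle alteration). Compound exposure, then growth measured; inhibition expressed relative to vehicle.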
# [3] = NCI Yeast Anticancer Drug Screen. Data for the sgs1 mgt1 strain (AID 161);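 also: 0% = growth of cultures given vehicle only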; conditions: S. cerevisiae sgs1 mgt1 strain, at 50.0 µM, stronger effect = higher value
# Method in brief: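 Test agents were incubated with a DNA-repair-mutant yeast strain. Growth was then read and compared against vehicle-treated controls.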
# [4] = NCI Yeast Anticancer Drug Screen. Data for the cln2 rad14 strain (AID 165);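 also: 0% = growth equal to vehicle treated cultures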; conditions: S. cerevisiae cln2 rad14 strain, at 50.0 µM, stronger effect = higher value
# Method in brief: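 Compounds are applied to the cln2 rad14 yeast strain, and growth is then compared with that of vehicle-treated cultures to give inhibition.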
# [5] = NCI Yeast Anticancer Drug Screen. Data for the bub3 strain (AID 167); conditions: S. cerevisiae bub3 mutant strain, at 50.0 µM, stronger effect = higher value
# Method in brief: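 Yeast carrying a defined mutation is treated with each compound, and growth is compared with that of vehicle-exposed cells to give inhibition.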
# [6] = NCI Yeast Anticancer Drug Screen. Data for the mlh1 rad18 strain (AID 175); conditions: S. cerevisiae mlh1 rad18 strain growth inhibition; at 50.0 µM; stronger effect = higher value
# Method in brief: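 Read-out is yeast growth inhibition, calculated against vehicle-only controls. The compound was applied to a strain engineered with DNA damage repair alterations.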
SMILES,growth inhibition [1],growth inhibition [2],growth inhibition [3],growth inhibition [4],growth inhibition [5],growth inhibition [6]
CCOC(=O)C(NC(=O)OC(C)(C)C)C(=O)OCC,-43.2%,-90.8%,-33.1%,-28.9%,2.6%,-27.4%
Nc1nc(-c2ccccc2)cc(-c2cc(-c3ccccc3)nc(N)n2)n1,12.8%,-8.35%,-18.9%,-1.5%,-5.95%,
N#CCCCCN1CCCCC1,-4.85%,-20.9%,-9.95%,9.8%,-14.6%,
CNn1c(-c2ccc(C)cc2)n[nH]c1=O,8.95%,0.25%,-5.95%,4.15%,18.7%,
C=C(C)CS(=O)(=O)Cc1ccccc1,14.6%,-10.1%,-1.8%,-40.9%,-4.55%,
CC(C)c1ccc(C(=O)OCCCc2ccccc2)cc1,8.7%,-5.65%,18.2%,-10.7%,4%,
[Cl][Pt+2][Cl].[NH-]CC(C[NH-])(Cc1ccccc1)Cc1ccccc1,-0.55%,-13.9%,-2.2%,15.1%,-18.2%,
FC1(F)C2(OCCO2)C(F)(F)C12OCCO2,-1.6%,-5.25%,-1.8%,-1.1%,-8.5%,
CCOC(=O)c1c(C)c2c(n1C)CC/C(=C\N1CCOCC1)C2=O,11.3%,13.1%,13.6%,-13.8%,14.5%,
O=C(Oc1ccc([N+](=O)[O-])cc1)C(CSC(c1ccccc1)(c1ccccc1)c1ccccc1)N1C(=O)c2ccccc2C1=O (stereo not drawn),61.8%,46.7%,44.5%,58.7%,31.9%,
CC(=O)OCc1cn(S(=O)(=O)c2ccc(C)cc2)cn1,17.9%,-2.45%,19.1%,-2.65%,11.6%,
CCOCC(=O)N[C@H]1CCc2cc(OC)c(OC)c(OC)c2-c2ccc(OC)c(=O)cc21,9.45%,-32.8%,22.4%,-2.6%,9.35%,
CCCCc1c(O)nc(NCCCC(N)C(=O)O)[nH]c1=O (stereo not drawn),-9.55%,-13.8%,-7.2%,-28.9%,-4.6%,
OC1(CCC2OCCO2)c2ccccc2-c2ccccc21,-3.9%,7.05%,7.85%,25.4%,15.8%,
COc1cccc(CC2C(=O)N=C(NC(C)=O)N2C)c1OC(C)=O (stereo not drawn),-35%,-7.4%,-23.6%,-11.7%,-5.65%,
Cc1[nH]nc(N)c1C(N)=O,5.2%,2.5%,26.6%,1.2%,0.85%,
O=CC(=O)c1ccc(Br)cc1,13.7%,19.2%,13.2%,-1.05%,-7.15%,
CNCC(OC(C)C)c1ccc(O)c(O)c1 (stereo not drawn),-3.3%,-2.85%,-0.05%,-36.4%,-19.2%,
CC1(C)OCC(C2OC3OC(C)(C)OC3C2OP(=O)(N2CC2)N2CC2)O1 (stereo not drawn),-16.1%,-31.4%,-38.9%,-49.2%,-70.8%,
COc1cc(C2CC=CCC2C(=O)O)cc(OC)c1OC (stereo not drawn),-13.6%,2.4%,-0.65%,7.95%,-0.25%,
Cc1ccc2nc(C)cc(NC(=O)c3ccccc3)c2c1,13.6%,8.45%,8.55%,-18.1%,-5.3%,
CN(C)Cc1cc(O)c(O)c(CN(C)C)c1,-16.6%,-19.9%,-8.45%,5.4%,-40.2%,
CC(=O)Nc1cccc(OCOc2ccc([N+](=O)[O-])cc2)c1,-4.65%,20.3%,30.4%,-2.6%,22.6%,

SMILES,growth inhibition [1],growth inhibition [2],growth inhibition [3],growth inhibition [4],growth inhibition [5],growth inhibition [6]
COC(=O)C1=C(C)C(=O)[C@]23C(CCCC[C@H]12)C(=O)[C@H](C(=O)OC)C3C (stereo partly drawn),-19.7%,-31.2%,-11%,-20.9%,-13.9%,
O=S(=O)(O)c1ccccc1P(c1ccccc1)c1ccccc1,17.1%,17.7%,8.15%,36.1%,17.6%,
O=C(O)c1cncc(-c2ccccc2)c1,38.2%,30.7%,23.4%,14.1%,3%,
Cc1ccc2c(c1)C1(c3ccccc3)Oc3ccc(C)cc3C(c3ccccc3)(O2)O1,12.2%,5.75%,10.7%,25.3%,-4.9%,
C/C(O)=C(\C=N\C(=S)N=Nc1c(O)[nH]c2ccccc12)C(=O)Nc1ccccc1C,51.5%,36.6%,43.4%,32.5%,62%,
CCOc1ccc(/C=C/c2ccc3ccccc3[n+]2C)cc1OCC,16.1%,9%,-5.3%,-14%,-1.35%,
CCCCCCCC(=O)C(C)C,7.55%,5.85%,11.8%,4.4%,9.6%,
Cc1ccc2nc(N/N=C/c3sccc3C)cc(C)c2c1,-24.3%,-19.9%,-20.9%,-3.25%,-30.1%,
CCC(C)N(C(=O)C(C)Br)C(C)CC (stereo not drawn),2.95%,-9.4%,-19.2%,-39.2%,-10%,
O=S(=O)(O)C1CC2C(c3ccccc31)N1ON2O1 (stereo not drawn),54.8%,-2.05%,10.3%,3.75%,-14.7%,
CCC(=O)Nc1ncnc2ncn(C(=O)CC)c12,-8.7%,-48.2%,-32.9%,-23.6%,-45.1%,9.65%
O=C1C(O)=CC(=C(c2ccccc2)c2ccccc2)c2cc(Br)ccc21,33.7%,26.2%,44.4%,8.9%,11.4%,
COc1ccc(-c2ccccc2)cc1NC(C)=O,9.8%,15.2%,6.75%,20.9%,14%,
CCOC(=O)C(F)(F)C(F)(F)C(F)(F)F,5.45%,-16.4%,9.1%,10.9%,-5.55%,
COc1ccc(N2C(=O)C3c4[nH]c5ccccc5c4C4CCCCCCCCCCC4C3C2=O)cc1 (stereo not drawn),9.95%,-19.6%,-3.2%,-65.3%,-26.4%,
O=C(/C=C/c1ccccc1)c1ccc(O)cc1O,-27.3%,-13.2%,14.8%,-27.1%,1.65%,
CCOC(=O)CN(C)C#N,-16.9%,-33.3%,-44%,-5.3%,-31.6%,
CC(C)C(=O)/C=C/c1ccc(Cl)c(Cl)c1,41.2%,28.2%,26.4%,-1.85%,18.9%,26.8%
N[C@@H](Cc1ccccc1)C(=O)NCCNC(=O)[C@@H](N)Cc1ccccc1,-13.1%,-3.25%,-8.85%,17.2%,-0.7%,3.45%
CCC(/C=C/C(C)C1CCC2C3CC=C4CC(OC(=O)Nc5ccccc5)CCC4(C)C3CCC12C)C(C)C (stereo not drawn),-6.65%,2.1%,-4.9%,77.2% (active),5.55%,57.5%
CN(C)CCCN(c1nc2cc(Cl)ccc2o1)c1nc2cc(Cl)ccc2o1,33.7%,17.1%,36.1%,52.9%,8.7%,48.5%
CCOC(=O)C1=C(C)N(NC(=O)Nc2ccccc2)C2(N)N(NC(=O)Nc3ccccc3)C(C)=C(C(=O)OCC)C12C(=O)OCC (stereo not drawn),-28.1%,-44.5%,-42%,-20.7%,-7.6%,-15.8%
N#Cc1ccc(CCc2ccccc2)cc1,1.2%,-3.75%,18.6%,10.4%,2.95%,-2.05%
